# AGP1 TOR yeast = yeast TOR pathway AGP1-GFP modulation; S. cerevisiae AGP1-GFP multiplex flow cytometry, 3 h; GFP as percent of DMSO wells; GFP response vs DMSO, % at 10 µM; 0.02% of 320,000 active; AID 2066;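 active = GFP response relative to DMSO above a set limit, near screen average plus 3 SD, cut at about 150% in these data; inconclusive = fewer than 70 cells counted for the yeast strain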;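 note: median GFP channel fluorescence of the gated AGP1 strain per well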
# VLA-4 inh = inhibition in a human VLA-4 binding assay; P13612; 0.2% of 330,000 active; VLA-4 expressing cells, ligand binding flow cytometry; inhibition, % (about 7 µM as worked out from the volumes in the protocol); in the data active = inhibition above about 50%
# LAP4-GFP MLPCN = alters LAP4-GFP fluorescence in TOR pathway yeast screen; S. cerevisiae LAP4-GFP multiplex, flow cytometry GFP, 3 h; median GFP as percent of DMSO wells; GFP response vs DMSO, % at 10 µM; 0.34% of 320,000 active;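 active = GFP response vs DMSO above a set limit, about the screen mean plus 3 SD, cut at about 150% in these data; inconclusive = under 70 cell events counted for the yeast strain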
# MEP2-GFP yeast = modulators of TOR pathway MEP2-GFP in S. cerevisiae. GFP response vs DMSO, % at 10 µM. 0.51% of 330,000 active. S. cerevisiae MEP2-GFP strain, flow cytometry GFP, 3 h; 100% = DMSO control level;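 active = GFP response versus DMSO above a set limit, roughly screen mean plus 3 SD, cut at about 180% in these data; inconclusive = fewer than 70 cells counted for a yeast strain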;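 note: median GFP fluorescence of the barcode-gated MEP2-GFP cells per well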
# CIT2-GFP yeast = yeast TOR pathway CIT2-GFP modulation | 0.065% of 320,000 active | GFP response vs DMSO, % at 10 µM | S. cerevisiae CIT2-GFP strain, flow cytometry, 3 h; 100 means same as DMSO wells;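 active = GFP response relative to DMSO above a set limit, near the screen mean plus 3 SD, cut at about 150% in these data; inconclusive = Fewer than 70 cells measured for a yeast strain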;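 note: ratio of well median GFP fluorescence to mean of DMSO wells on the plate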
# RPL19A-GFP yeast = alters RPL19A-GFP fluorescence in TOR pathway yeast screen; S. cerevisiae RPL19A-GFP strain, flow cytometry, 3 h; stronger effect = lower value; 0.3% of 330,000 active; percent response vs DMSO, % at 10 µM; AID 2025;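 active = percent response vs DMSO below 50%; inconclusive = fewer than 70 events counted for the yeast strain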;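 note: median channel GFP fluorescence of the barcoded RPL19A-GFP strain; ratio of sample median GFP to plate DMSO average so 100% = DMSO; lower means less RPL19A-GFP as with rapamycin TOR inhibition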
# An asterisk follows results filed as active; ? = inconclusive; / = no result shown; + = active, no number; [ ] = dose if it differs, or a comment. Most compounds without a hit are left out; they make up all but 1.1% or so of the library.
SMILES,AGP1 TOR yeast,VLA-4 inh,LAP4-GFP MLPCN,MEP2-GFP yeast,CIT2-GFP yeast,RPL19A-GFP yeast
Cc1cccc(N2CC(C(=O)Nc3ccc(S(=O)(=O)N4CCCCC4)cc3)CC2=O)c1C (configuration not stated),103.2,19.6,102.6,104.5,104.2,105.2
CC(C)c1ccc(S(=O)(=O)/N=C2\C=C(NS(=O)(=O)c3ccccc3)C(=O)c3ccccc32)cc1,?,-7.6,88.5,276.5*[may fluoresce violet],?,25.2*[may fluoresce violet]
Cc1cc(Cl)ccc1OCCCC(=O)N1CCCCC1,101.5,1.3,103.0,105.0,100.5,101.4
COc1ccccc1NC(=O)CN(Cc1ccco1)C(=O)c1cncc(Br)c1,19.7,-1.4,86.5,363.8*[may fluoresce violet],?,48.7*[may fluoresce violet]
CCOc1ccccc1NC(=O)CSc1nccn1-c1ccccc1,?,14.4,90.5,263.5*[may fluoresce violet],?,/
CC(=O)Nc1ccc(C(=O)CN2C(=O)CSC2=O)cc1,103.4,1.0,92.1,106.1,101.5,104.7
CC1(C)CC(=O)C2=C(C1)OC1=C(C(=O)CC(C)(C)C1)C2c1ccc(O)cc1O,92.2,36.4,177.8*,91.9,80.4,88.3
O=C(CC1C(=O)NCCN1C(=O)c1ccccc1)Nc1cc(Cl)ccc1Cl (configuration not stated),105.9,3.6,109.2,105.3,103.2,100.8
CCO[C@@H]1OC(C(=O)NC2CC2)=C[C@H](c2ccccc2)[C@H]1CCCO,?,-3.1,86.5,282.4*[may fluoresce violet],?,47.4*[may fluoresce violet]
OC(CNCc1ccccc1)(c1ccccc1)c1ccccc1,25.6,-8.3,85.0,211.3*[may fluoresce violet],?,66.2
Cc1cc(N)n(-c2ccccn2)n1,104.6,-5.9,105.1,95.6,102.3,100.7
COc1ccc(C(=O)CCS(=O)(=O)c2ccc(C)cc2)cc1,106.2,1.5,114.4,98.1,116.2,97.6
Cn1c(N)c(C(=O)COC(=O)c2ccc3c(c2)C(=O)N(c2ccc(Cl)cc2)C3=O)c(=O)n(C)c1=O,106.9,0.5,104.4,111.0,102.2,99.9
Cc1cc(Br)ccc1NC(=O)CNC(=O)Cn1ncc(Cl)c(Cl)c1=O,106.4,49.8*,106.5,102.2,102.2,104.5
O=C(NCC1CCCO1)c1cccc(NS(=O)(=O)c2ccc(Br)cc2)c1 (configuration not stated),104.2,-1.4,107.2,92.2,95.6,97.2
O=C(O)/C=C/C(=O)N(CC1CCCO1)C1CC(=O)N(c2c(Cl)cccc2Cl)C1=O (configuration not stated),100.8,-3.6,101.3,100.5,93.1,101.1
CCN(CC)c1ccc(/C=N/NC(=O)c2nnn(-c3nonc3N)c2-c2ccc(C)cc2)cc1,20.2,8.8,81.0,193.2*[may fluoresce violet],?,32.7*[may fluoresce violet]
COc1ccc(NC(=O)c2ccc(NCCN3C(=O)CCC3=O)c([N+](=O)[O-])c2)cc1,114.6,25.8,115.6,111.0,113.2,114.2
COc1ccc(-c2cn[nH]c2C)cc1OC,97.1,1.1,97.7,96.5,97.7,93.2
Cc1ccc(C)c(S(=O)(=O)N2CCN(C(=O)c3cccn3C)CC2)c1,102.4,3.7,109.7,99.6,85.8,96.7
O=C(NC(CC(=O)N1CCCC(C(F)(F)F)C1)c1ccccc1)c1ccccc1Cl (configuration not stated),96.0,11.0,93.3,97.6,97.8,101.8
NC(=O)CC(NSc1ccccc1[N+](=O)[O-])C(=O)O (configuration not stated),110.1,6.9,138.2,96.6,112.4,93.2
CC(=O)Nc1ccc(S(=O)(=O)N(C)c2ccc(OCCOc3ccccc3F)cc2)cc1,99.1,-10.0,106.8,95.1,92.2,91.7
CCN(C(=O)CN1CCCCC1)c1c(N)n(Cc2ccccc2)c(=O)[nH]c1=O,98.6,14.2,99.8,108.9,103.5,100.1
C(=N\Nc1ccccn1)/c1c[nH]c2ccccc12,26.9,5.8,114.6,206.5*,103.5,68.0
SMILES,AGP1 TOR yeast,VLA-4 inh,LAP4-GFP MLPCN,MEP2-GFP yeast,CIT2-GFP yeast,RPL19A-GFP yeast
O=c1c2ccccc2nc(-c2ccccc2)n1CCN1CCOCC1,127.6,0.3,162.8*,134.5,105.2,92.7
COc1ccc(N2CCN(c3ccc(NC(=O)NN)cc3)CC2)cc1,?,10.1,87.2,327.6*[may fluoresce violet],?,44.6*[may fluoresce violet]
O=C(CN(c1cc(Cl)ccc1Cl)S(=O)(=O)c1ccccc1)N1CCOCC1,110.7,3.6,94.4,107.7,97.7,102.0
CC1CC(C)CN(CCCNS(=O)(=O)c2ccc3c(c2)oc(=O)n3C)C1 (configuration not stated),97.4,-160.3,72.7,103.7,108.4,111.4
COC(=O)c1sc(NC(=O)C2CCCO2)c(C(=O)OC)c1C (configuration not stated),94.3,1.3,111.5,90.7,90.6,103.3
Cc1ccc(NC(=O)C2CCN(S(=O)(=O)c3cccc4nonc34)CC2)cc1,16.3,-13.7,71.5,296.8*[may fluoresce violet],?,53.2
O=[N+]([O-])c1cc(/C=N/O)ccc1Oc1ccccc1Cl,95.0,-66.2,117.8,186.6*,94.5,76.4
O=C(NCCN1CCOCC1)/C(=C/c1ccc(Cl)cc1)NC(=O)c1ccccc1,95.8,10.1,103.1,102.3,94.0,109.6
CC12CCC(C(=O)N3CCc4ccccc43)(CC1=O)C2(C)C (configuration not stated),31.7,2.0,96.0,282.0*[may fluoresce violet],?,/
COCCn1c(SCC(=O)Nc2ccccc2)nnc1-c1ccoc1C,?,3.8,74.3,234.2*[may fluoresce violet],?,54.0
CCOC(=O)c1c(C)[nH]c(C(=O)COC(=O)CN2C(=O)C3CCCCC3C2=O)c1C (configuration not stated),85.9,11.8,80.4,91.1,89.8,84.6
CCCN(C(=O)COC(=O)c1[nH]c(C)c(C(=O)OC)c1C)c1c(N)n(Cc2ccccc2)c(=O)[nH]c1=O,115.0,20.4,119.4,97.2,102.0,102.6
COc1ccc(CN(CC(=O)NCc2ccc(F)cc2)C(=O)CCC(=O)Nc2cc(C)ccn2)cc1,106.9,5.3,99.5,97.7,104.6,100.3
Cc1ccc(C(=O)CCS(=O)(=O)c2ccc(Br)cc2)cc1,119.3,1.2,104.1,105.7,159.0*[may fluoresce green],93.3
COc1ccc(N2CCN(C(=O)C3CCN(S(=O)(=O)c4ccccc4)CC3)CC2)cc1,248.8*[may fluoresce green],6.5,+[may fluoresce green],+[may fluoresce green],896.0*[may fluoresce green],269.6
O=S(=O)(Nc1c(O)ccc2ccccc12)c1ccccc1,?,-29.9,93.7,237.0*[may fluoresce violet],?,41.6*[may fluoresce violet]
Cc1cc(C)cc(Oc2nc3ccccn3c(=O)c2/C=C(\C#N)C(=O)NC2CCS(=O)(=O)C2)c1 (configuration not stated),?,-8.7,95.4,627.5*[may fluoresce violet],?,52.3
S=C(Sc1ccc(Cl)cc1)Sc1ccc(Cl)cc1,113.9,-0.4,150.1*,97.9,111.6,91.2
Cc1onc(-c2c(Cl)cccc2Cl)c1NC(=O)NNc1c(Cl)cncc1Cl,141.8,-4.4,131.2,205.4*,123.1,90.1
O=C(O)C1CCC(NSc2ccccc2[N+](=O)[O-])CC1 (configuration not stated),90.0,3.2,199.2*,96.0,96.0,89.9
Cc1ccc(S(=O)(=O)CCC(=O)c2cccc([N+](=O)[O-])c2)cc1,121.5,-1.4,108.2,106.9,160.7*[may fluoresce green],95.1
